ATXN2 expr inh = Primary qHTS for Inhibitors of ATXN expression | Potency, µM (series often up to 57 µM), without a hit: at the top dose activity change, negative = inhibition, hits mostly inhibitors | 360,000 tested, 0.72% active | HEK-293 ATXN2-luciferase reporter, luminescence, 24 h | AID 1745845, 2022; note: % is set by controls: 0 for no effect and ±100 for the full control effect; nearly all actives have a fitted effect of over 55% in size
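qHTS (up to 57 uM final) was run with 24 h compound exposure of reporter cells at 37 °C. Each well was multiplexed: SteadyGlo luminescence measured ATXN2-luciferase expression after a fluorogenic Gly-Phe-AFC viability readout (25 uM final).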
TGFb inhibitor = qHTS for Inhibitors of TGF-b. 410,000 tested, 1.2% active. Potency, µM (highest dose often 46.1 µM), for inactives: at the highest dose activity, negative = inhibition, most hits filed as inhibitors. HepG2 CAGA-GFP TGF-b/SMAD3 reporter, GFP fluorescence, 18 h; TGF-beta stimulated, 500 pg/mL final. AID 588855, 2011; note: % is set by controls: 0 for no effect and ±100 for the full control effect; nearly all actives have a fitted effect of over 65% in size
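Inhibition was scored as loss of TGF-beta-induced (500 pg/mL final, 18 hours, 37 degrees C) GFP in HEPG2 cells carrying a CAGA-GFP reporter, in DMEM with 1% FBS. Well GFP was summed per cell; Activity was normalised to unstimulated and stimulated DMSO wells, then concentration-response fitting.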
HepG2 viability = qHTS for Inhibitors of TGF-b: Cytotox Counterscreen. Potency, µM (titrated, usually from 46.1 µM), for the others: at the highest dose activity change, negative = cytotoxicity, actives largely listed as cytotoxic. 410,000 tested, 0.76% active. HepG2 CAGA-GFP viability, ATP luminescence, 18 h. AID 588856, 2011
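HepG2 CAGA-GFP cells (1000/well, DMEM with 1% FBS) received compound, then TGF-beta at 500 pg/mL final, and were incubated 18 hours at 37 degrees C. Viability was read by CellTiter-Glo luminescence. Media-only wells were set as complete cell-killing and DMSO as no toxicity.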
ATXN viability = Viability Counterscreen for Primary qHTS for Inhibitors of ATXN expression; AID 651635, 2014; S2 cells (HEK-293 line with an ATXN2-luciferase reporter) viability, CellTiter-Fluor protease fluorescence, 24 h; 400,000 tested, 0.49% active; Potency, µM (highest dose often 56.7 µM), hits mostly cytotoxic; note: nearly all actives have a fitted effect of over 40% in size
ALOX12 inh = Primary qHTS assay for inhibitors of human arachidonate 12S-lipoxygenase (ALOX12): Round 2 | purified 12hLO, xylenol orange hydroperoxide absorbance | Potency, µM (top dose mostly 108 µM), for inactives: at the top dose activity change, negative = inhibition, most hits filed as inhibitors | 580,000 tested, 1.1% active | Polyunsaturated fatty acid lipoxygenase ALOX12 (Homo sapiens), P18054 | AID 1671190, 2021; note: % is set by controls: 0 for no effect and ±100 for the full control effect
Target sequence (P18054 whole entry, looked up): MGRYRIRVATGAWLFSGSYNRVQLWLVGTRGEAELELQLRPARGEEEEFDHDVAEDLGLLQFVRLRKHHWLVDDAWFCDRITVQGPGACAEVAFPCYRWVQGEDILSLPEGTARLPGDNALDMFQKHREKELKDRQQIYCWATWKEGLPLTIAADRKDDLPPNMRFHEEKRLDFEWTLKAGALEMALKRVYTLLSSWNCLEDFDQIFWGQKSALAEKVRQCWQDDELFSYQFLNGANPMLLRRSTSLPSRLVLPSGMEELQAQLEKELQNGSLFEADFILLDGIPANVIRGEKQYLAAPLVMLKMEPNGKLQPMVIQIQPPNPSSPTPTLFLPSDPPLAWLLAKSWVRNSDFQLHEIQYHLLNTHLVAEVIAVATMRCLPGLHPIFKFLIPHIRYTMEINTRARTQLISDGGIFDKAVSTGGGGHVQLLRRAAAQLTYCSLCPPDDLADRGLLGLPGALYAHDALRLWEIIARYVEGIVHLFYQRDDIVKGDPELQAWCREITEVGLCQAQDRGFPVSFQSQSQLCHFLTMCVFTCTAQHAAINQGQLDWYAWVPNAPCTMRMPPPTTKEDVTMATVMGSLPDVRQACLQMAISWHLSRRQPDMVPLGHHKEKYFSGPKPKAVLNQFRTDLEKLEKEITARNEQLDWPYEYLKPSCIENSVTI
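Purified human 12hLO (150 nM final) in 25 mM Hepes, 0.01% Triton X-100, pH 7.0 was preincubated 15 min at room temperature with compound. Then 40 uM arachidonic acid was added, 30 min. Hydroperoxide was read by Fe-XO absorbance ratio 573/405 nm.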
The depositor's hits bear a star; i = inactive; u = inconclusive; x = not tested or not shown; ! = not confirmed by another sample; [ ] = another dose, or the depositor's remark. An excerpt weighted towards active compounds, which were near 2.7% of everything screened. Calls come from the whole dose curve; as a rule, active = well fitted curve in the direction sought with a large enough effect; inconclusive = small, poorly fitted or top-dose-only effect, or another doubt; inactive = no such curve, though single readings can be large; an effect the other way counts as inactive or inconclusive. Potency is the fitted concentration of half-maximal effect.

SMILES	ATXN2 expr inh	TGFb inhibitor	HepG2 viability	ATXN viability	ALOX12 inh
CCc1cc(-c2n[nH]c(C)c2-c2ccccc2Cl)c(O)cc1OC	u	u	-74%	u	40µM*
O=C(Nc1ccc(N2CCOCC2)c(S(=O)(=O)Nc2ccccc2Cl)c1)c1ccc(F)cc1	-26%	0%	-13%	i	u
Cc1ccc(C(=O)O)cc1NC(=S)NC(=O)c1ccc(COc2ccccc2)cc1	5%	0%	9%	i	2.8µM*
N#C/C(=N\Nc1ccc([N+](=O)[O-])cc1)C(N)=S	-37%	u	-43%	22µM*	25µM*
COCCOCCCNC(=O)c1ccc2nc(C)c(C)nc2c1	x	x	x	x	-1%
CCOc1ccccc1C(=O)N(Cc1cccs1)c1ccc(Cl)cc1	0%	18µM*	-97%	u	0%
CC(=O)NC(c1ccc(C(C)C)cc1)c1ccc2cccnc2c1O (configuration not stated)	3.2µM*	u	-54%	u	-15%
C[n+]1ccc(/C=C/c2cc[n+](C)c3ccccc23)c2ccccc21	x	7.1µM*	-69%	x	x
COc1nc2ccccc2nc1N1CCC(C(=O)Nc2ccc(Oc3ccccc3)cc2)CC1	x	x	x	x	-2%
CC(=O)c1cccc(Nc2nc(-c3cccc(C)c3)nc3ccccc23)c1	u	u	-59%	u	6.3µM*
CNS(=O)(=O)c1cccc(C(=O)OCC(=O)c2ccc3c(c2)OCCO3)c1	18µM*	-5%	-1%	i	-22%
CCc1ccc2[nH]c(=O)c(C3C(C#N)=C(N)Oc4c3ccc3cccnc43)cc2c1 (configuration not stated)	u	u	-4%	i	-30%
CN(C(=O)CC1C(=O)NCCN1Cc1c(F)cccc1Cl)C1CCOCC1 (configuration not stated)	-13%	0%	13%	i	2%
COCCN1C(=O)C(CC(=O)Nc2ccc(C(C)=O)cc2)SC1=Nc1ccccc1 (configuration not stated)	-2%	-3%	9%	i	-1%
O=C(CCC[C@H]1NC[C@@H]2C[C@H]1CN(Cc1ccccc1)C2)NCC1CCCCC1	x	x	x	x	-2%
CC#CCn1cc2c3c(cccc31)[C@H](CC(C)C)N[C@H](C(=O)NCCNC(C)=O)C2	x	x	x	x	110%[176 µM]
N#Cc1ccccc1CSCCNC(=O)Nc1cccnc1	x	x	x	x	43%
COc1ccccc1N1CCN([C@@H]2[C@H](O)[C@H](CO)O[C@@H]2CN(Cc2ccc(F)cc2)Cc2ccc(F)cc2)CC1	x	x	x	x	28µM*
O=S(=O)(c1ccc(Cl)cc1)c1snnc1-c1ccccc1	20µM*	14µM*	-73%	25µM*	0%
O=C1CSC(=S)N1N=Cc1c(O)ccc2ccccc12	-12%	u	-14%	i	11µM*
Cc1ccc2nc(NC(=O)Cn3c(=O)oc4ccccc43)sc2c1	x	x	x	x	-22%
CCOC(=O)c1sc(NC(=O)c2cc(Cl)ccc2F)nc1C	x	x	x	x	3%
O=C(CCc1ccccc1)NC(NC(=S)Nc1ccc(Cl)cc1)C(Cl)(Cl)Cl (configuration not stated)	32µM*	-3%	-95%	x	-30%
COc1ccccc1-c1[nH]ncc1CN1CCCN(S(=O)(=O)c2ccccc2)CCC(=O)NCC1	x	x	x	x	32%
CN1C(=O)c2ccccc2Sc2ccc(NC(=O)NCc3ccccc3Br)cc21	x	u	-49%	x	0%
CCCC(=O)Nc1nn2c(CC(C)C)nnc2s1	x	x	x	x	25µM*
COc1ccc(C=C2CS(=O)(=O)CC(=Cc3ccc(OC)cc3)C2=O)cc1	x	5µM*	-82%	u	u
COc1ccc(CCN(C)Cc2c(O)ccc3cc(Br)ccc23)cc1OC	7%	u	-25%	i	18µM*
CCN(CC)C(=O)[C@H]1C[C@H](CC(=O)NCC23CC4CC(CC(C4)C2)C3)C(=O)N2CCc3c([nH]c4ccc(Cl)cc34)[C@]12C	u	13µM*	-92%	u	u
COc1ccccc1CNc1nc(-c2ccccc2OC)nc2ccccc12	x	x	x	x	19%

From PubChem BioAssay
